Bioassay records as filed in PubChem.
Hits are enriched below; roughly 1.9% of the tested compounds scored in any of these assays.
DSG3 Ab inh: blocks pemphigus antibody binding to human desmoglein-3; P32926; DSG3-coupled beads, scFv-anti-DSG3-GFP binding, flow cytometry; active compounds read low; binding (percent of control), % at 10 µM; actives 0.48% (n = 310,000);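 active = binding more than 3 SD below its plate's average and above zero; inconclusive = below that plate limit but binding exactly zero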;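 note: hits lower antibody fragment binding to DSG3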
CaV13 ICDI inh: Primary screen for inhibitors of IQ motif and Ca2+-dependent inactivation inhibitor domain binding in CACNA1D, Förster resonance energy transfer in living cells, …. HEK cells, CFP/YFP FRET ICDI-IQ, plate reader, 10 min; percent FRET-ratio fall versus neutral wells. inhibition, % at 12.3 µM. actives 0.098% (n = 340,000);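 active = mean replicate inhibition of at least 30% and at least 1% of replicates passing that level; inconclusive = only one of the two criteria is met; inactive = neither criterion is met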
Glyco luc inh: N-linked glycosylation inhibition; reporter increase, % at 12.5 µM; AID 588692; actives 0.23% (n = 360,000); D54 ERlucT glycosylation luciferase reporter, 24 h; percent of 100 nM tunicamycin response;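 active = mean luciferase reporter signal, scaled so untreated is 0 and the glycosylation-blocking control 100, at or above a set limit in every replicate; inconclusive = mean reaches the limit but not every replicate does; inactive = mean below the limit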;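 note: luciferase carries N-glycosylation sites so blocking glycosylation raises the light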
Vif imaging: HIV Vif inhibition | inhibition, % at 7.49 µM | HEK293T cells, Vif self-association by quenched fluorescence, imaging, 24 h | AID 602346 | actives 0.35% (n = 340,000); in the data active = inhibition above about 50%, passing the limit was not always enough; inconclusive = no clear call, values can overlap the other calls; inactive = below about 31%
NSD2 HMT inh: inhibitors of human histone methyltransferase NSD2; actives 0.54% (n = 310,000); inhibition, % at 12.5 µM; O96028; NSD2 peptide methylation, AlphaScreen, 120 min
ATG4B inh: ATG4B (human) cysteine protease inhibition; inhibition, % at 8.33 µM; ATG4B cleavage of LC3-PLA2, NBD-HPC fluorescence, 1 h; actives 0.51% (n = 340,000); Q9Y4P1; in the data active = inhibition above about 40%
ATG4B conf: confirmation of human ATG4B inhibitors | shares compounds with ATG4B inh | ATG4B protease fluorescent substrate cleavage assay | inhibition, % at 8.33 µM | actives 92% (n = 320) | AID 504757; in the data active = inhibition above about 39%
PLA2 ctr: counter-screen for ATG4B inhibitors: human phospholipase A2. shares compounds with ATG4B inh. purified PLA2, NBD-C6-HPC fluorescence, 45 min. inhibition, % at 8.33 µM. actives 66% (n = 1,600)
Target sequence (P04054 whole entry, looked up): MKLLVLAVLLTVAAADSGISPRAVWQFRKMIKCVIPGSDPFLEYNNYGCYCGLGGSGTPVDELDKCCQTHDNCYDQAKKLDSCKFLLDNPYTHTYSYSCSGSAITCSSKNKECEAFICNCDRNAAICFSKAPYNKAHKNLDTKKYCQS
Numbers stand for hits; i = inactive; ? = inconclusive; nt = no result given. Cut-off read from the data, not from the text of the source, unless noted: active = inhibition above about 50%; inactive = the rest.

SMILES	DSG3 Ab inh	CaV13 ICDI inh	Glyco luc inh	Vif imaging	NSD2 HMT inh	ATG4B inh	PLA2 ctr	others
CCCCn1c(N)c(N(CCOC)C(=O)C2CCN(S(=O)(=O)c3ccc(C)cc3C)CC2)c(=O)[nH]c1=O	i	i	i	i	i	i	nt
Cc1ccc2nc(NCc3ccco3)c(C=NCc3ccco3)c(=O)n2c1	i	i	i	i	i	i	nt
CCN(Cc1ccccc1)c1ccc(N=Nc2nn(C)c(C)c2[N+](=O)[O-])cc1	i	i	i	i	i	53	i
COC(=O)c1sc(N(C)C)c(C#N)c1-c1ccccc1	i	i	i	nt	i	44	i	ATG4B conf=64
O=C1c2ccccc2N2C(=O)c3ccccc3[C@H]2N1c1ccccc1	i	i	i	i	nt	55	61
COc1ccc(-c2[nH]c3ccccc3c2SCCNC(=O)c2cc3ccccc3oc2=O)cc1	i	i	i	nt	nt	i	nt
C=CCc1ccccc1OCCNCc1ccccc1	i	i	i	i	i	i	nt
Cc1ccc(-n2cc(CN3CCC(O)(c4ccccn4)CC3)c(-c3ccc(F)cc3)n2)cc1	i	i	i	i	i	61	52
CN(c1ccccc1)C1CCCCC1NS(=O)(=O)c1ccc(Cl)cc1 (stereo not drawn)	i	i	i	i	i	57	64
CC(C)CSC1=NSC2=NC(=O)/C(=C\c3coc4ccccc4c3=O)C(=N)N12	i	i	i	i	i	50	53
CCCCOc1ccc(C(=S)N2CCC(C(N)=O)CC2)cc1	i	i	i	i	i	82	84
O=C(O)c1cccc(-n2cccc2C=C2C(=O)c3ccccc3C2=O)c1	i	i	i	i	i	i	nt
COC(=O)C1=C(N)N(c2ccccc2C(F)(F)F)C2=C(C(=O)CCC2)C1c1ccc2c(c1)OCO2 (stereo not drawn)	i	nt	i	i	i	54	68
COc1ccc(C(=O)Nc2cc(C(=O)c3ccccc3)c(C)oc2=O)cc1	i	i	i	i	i	44	i	ATG4B conf=69
O=C(C1=C(Nc2ccccc2)c2ccccc2S(=O)(=O)N1)c1ccccc1	i	i	i	i	i	74	83
COc1ccc(-n2c(C)c(C(C)=O)c3cc(OCC(N)=O)ccc32)cc1	i	i	i	i	i	50	58
O=C1C=C(c2ccc3ccccc3c2)C[C@@H](c2ccc(Cl)cc2)C1	i	i	i	i	nt	i	nt
O=c1ccn([C@@H]2O[C@H](CNCc3ccccc3)[C@@H](O)[C@H]2O)c(=O)[nH]1	nt	i	i	i	nt	nt	nt
Nc1c(C=C2C=CC(=O)C=C2)c(=O)nc2snc(SCc3ccccc3)n12	i	i	i	nt	i	40	i	ATG4B conf=76
O=C1CSC(=S)N1c1cccc(Br)c1	i	i	i	i	i	i	nt
Nc1ccc(S(=O)(=O)Nc2cc(Cl)c(N)c(Cl)c2)cc1	i	i	i	i	i	i	nt
O=C(Nc1ccccc1Cl)C1C(c2ccccc2)C1(Cl)Cl (stereo not drawn)	i	i	i	i	i	52	56
S=C(NC1CCCCC1)N1CCc2ccccc2C1	i	i	i	i	i	i	nt
CCOc1ccccc1C(=O)NC1CCN(Cc2ccccc2)CC1	i	i	i	i	i	i	nt
Nc1c(C(=O)Nc2ccccc2F)sc2nc(Cc3ccccc3)cc(C(F)(F)F)c12	i	i	i	nt	i	66	i
CCCc1ccc(OC(=O)c2cccs2)cc1	i	i	i	?	i	43	i	ATG4B conf=70
O=C(CSCc1c(F)cccc1Cl)NNC(=S)NC1CCCCC1	i	i	i	nt	i	66	63
Cc1ccccc1CSc1nnnn1-c1ccc(C(N)=O)cc1	i	i	i	nt	i	58	54
